# Screening data from PubChem BioAssay.
# Rows were chosen to be rich in hits. Some 19% of all compounds tested hit in one or more screens of this group.
# HT1080-NT tox: kills 2HG-producing HT-1080-NT fibrosarcoma cells | HT-1080-NT fibrosarcoma viability, CellTiter-Glo ATP luminescence, 48 h | Potency, µM (top dose mostly 46.1 µM), for the others: top-dose activity, negative = less viability, hits mostly cytotoxic | 360,000 tested, 1.6% active;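 note: NT is the 2HG producing partner of a matched IDH1 knockdown line; potency is the fitted concentration of half-maximal effect; 0% = DMSO-treated cells and -100% = media-only wells without cells; nearly all actives have a fitted effect of over 55% in size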
#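 HT-1080-NT; 750 cells/well; 5% FBS RPMI; 48 h compound, 37 degrees C; CellTiter-Glo luminescence; curve fitting and curve-class assignment.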
# DT40 TDP1 no CPT: qHTS for Inhibitors of human tyrosyl-DNA phosphodiesterase 1 (TDP1): qHTS in cells in absence of CPT; DT40 Tdp1-/- hTDP1 cells, no CPT, ATP luminescence, 48 h; Potency, µM (doses to about 46.2 µM), inactives show at the highest dose activity change, negative = growth inhibition, most hits filed as inhibitors; 420,000 tested, 15% active; AID 686978, 2013; note: potency is the fitted concentration of half-maximal effect; nearly all actives have a fitted effect of over 55% in size
#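 Chicken DT40 Tdp1-/- cells stably complemented with human TDP1 were seeded at 400 cells/well with DMSO in place of 20 nM camptothecin. After compound pinning, cells grew at least 48 hr at 37 °C; viability read by CellTiter-Glo luminescence.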
# HT1080 IDH1KD tx: HT-1080 IDH1 knockdown cell toxicity (counter line); HT-1080 IDH1 knockdown viability, ATP luminescence, 48 h; Potency, µM (titrated, usually from 46.1 µM), inactives show top-dose activity, negative = toxicity, most hits filed as cytotoxic; 360,000 tested, 2% active; AID 686971;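 note: potency is the fitted concentration of half-maximal effect; 0% = DMSO wells and -100% = cell-free medium wells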
#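 HT-1080-IDH1KD cells (IDH1 knocked down), 750/well in RPMI with 5% FBS, treated with compound 48 h at 37 degrees C. Viability by CellTiter-Glo luminescence, normalised to DMSO and no-cell wells; concentration-response curves classed.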
# IL1B secr inh: blocks inflammasome-driven IL-1 beta release | 360,000 tested, 4.7% active | THP-1 LPS/ATP IL-1B secretion, AlphaLISA, 16 h; stronger effect = lower value | activity change, % at 57.5 µM | AID 743279; in the data active = activity change below about -50%; inconclusive = mostly about -30% to -49%
#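 THP-1 cells pretreated 1 hr with compounds (up to 57.5 uM final), then stimulated with LPS (250 ng/mL final) plus ATP (1.25 mM final); secreted IL-1B measured by AlphaLISA after 16 hr, decreased signal indicating inhibition.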
# DT40 TDP1 CPT: growth inhibition of DT40 Tdp1-/-;hTDP1 cells with camptothecin (screen for TDP1 inhibitors); chicken DT40 Tdp1-/-;hTDP1 cells + 20 nM CPT, ATP luminescence, 48 h; Potency, µM (doses to about 46.2 µM), for the others: at the top dose activity change, negative = growth inhibition, hits mostly inhibitors; 420,000 tested, 12% active; AID 686979; note: potency is the fitted concentration of half-maximal effect; nearly all actives have a fitted effect of over 55% in size
#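 Chicken DT40 Tdp1-/- cells stably complemented with human TDP1 were seeded at 400 cells/well in medium containing 20 nM camptothecin, exposed to pin-transferred compounds, and grown at 37 °C for at least 48 hr. Viability was read as ATP luminescence.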
# * hit, by the source's call; ? = inconclusive; . = not tested or not shown; [ ] = remark or other dose. Unless noted, calls come from the whole dose curve; as a rule, active = well fitted curve in the direction sought with a large enough effect; inconclusive = small, poorly fitted or top-dose-only effect, or another doubt; inactive = no such curve, though single readings can be large; an effect the other way counts as inactive or inconclusive. Unless noted, % is set by controls: 0 for no effect and ±100 for the full control effect.
SMILES,HT1080-NT tox,DT40 TDP1 no CPT,HT1080 IDH1KD tx,IL1B secr inh,DT40 TDP1 CPT
CCN(CC)CCNC(=O)c1nn(-c2ccc(Cl)cc2)c2c1CCc1cc(OC)ccc1-2,-6%,21µM*,?,-103*,?
COc1ccc(O)c(CN2CCOc3c(cc(-c4cccc(OC)n4)cc3OC)C2)c1,.,?,.,.,-3%[9.04 µM]
CC(C)CCNC(=O)NC(=O)COC(=O)/C=C/c1cnc2ccccc2n1,-3%,?,11%[9.24 µM],12,?
Cc1ccc(NC(=O)CN(C)C(=O)COc2ccc(C(=O)c3ccc(F)cc3)cc2)cc1,-6%,21µM*,-9%,-23,-29%
C[C@H]1[C@H](C)CC[C@]2(C(=O)O)CC[C@]3(C)C(=CCC4[C@@]5(C)C[C@@H](O)[C@H](O)[C@@](C)(CO)[C@@H]5CC[C@]43C)[C@H]12 (stereo partly specified),.,?,.,.,1%
Nc1nc(=S)[nH]c(N)c1N,.,-21%,.,.,3%
COCCn1c(=O)c(C)nc2cnc(Oc3ccccc3)nc21,.,-2%,.,.,10%
O=C(NCc1ccccn1)NC1CCCCC1,16%,-6%,15%,17,5%
CCOC(=O)C1CCN(c2cc3c(cc2NC(=O)c2ccc(OC)c(OC)c2)n(C)c(=O)n3C)CC1,1%,5.8µM*,-1%,9,9.2µM*
O=C(CCC(=O)N1CCCCCC1)Nc1ccc([N+](=O)[O-])cc1,6.5µM*,22%,?,33,-1%
CCN(CC)C(=O)CSc1nnc(-c2ccc(S(=O)(=O)N3CCCC3)cc2)o1,9%,-10%,2%,0,-8%
COc1ccc(Cn2ccc3nc(C)c(C(=O)N4CCN(c5cccc(OC)c5)CC4)cc3c2=O)cc1,.,?,.,.,15µM*
Cc1ccc2c(c1)COc1c3ccc(C(=O)O)cc3nn1-2,-27%,-18%,-18%,4,-17%
Cc1ccc(C(=O)N2CCC(C(=O)c3ccc(F)cc3)CC2)cc1,-2%,?,-1%,-1,?
Cc1[nH]n(-c2cccc(Cl)c2)c(=O)c1-c1ccccc1,?,?,-24%,0,-6%
Clc1ccc(-n2nnnc2-c2ccccc2)cc1,1%,-10%,-15%,-6,-15%
COc1ccc(NC(=O)CN(c2ccccc2F)S(=O)(=O)c2ccc(C)cc2)c(OC)c1,?,15µM*,-13%,51,16µM*
CCOC(=O)NC1(C(F)(F)F)C(=O)N(Cc2ccccn2)C2=C1C(=O)CC(C)(C)C2 (stereo unspecified),-5%,1%,2%,2,11%
C[C@]12c3[nH]c4ccccc4c3CCN1C(=O)C(CC(=O)NCCc1ccccn1)C[C@@H]2C(=O)N1CCCCC1 (stereo partly specified),6%,?,0%,-13,-30%
O=C(O)c1ccc(/C=N/Nc2ccc(F)cc2F)cc1,3.3µM*,2%,5.2µM*,3,14%
COc1ccc(-c2csc(NC(C)=O)n2)cc1OC,1%,-22%,-3%,?,-30%
Cc1ccc2c(Cl)cc(Cl)c(OCC(=O)NC(C)(C)C)c2n1,-20%,23µM*,-16%,11,?
O=C1CCCN1c1ccc(S(=O)(=O)NCCc2ccc(Cl)cc2)cc1,-18%,?,?,16,?
Cc1ccccc1N1CCN(c2ncnc3c2cnn3Cc2ccc(Cl)cc2)CC1,-5%,13µM*,-12%,?,13µM*
O=C(Nc1ccc(CN2CCCCC2)cc1)c1sc2ccccc2c1Cl,?,16µM*,?,-57*,13µM*
CN(C(=O)C1CCCCC1)C1(C)CCS(=O)(=O)C1 (stereo unspecified),9%,-2%,3%,10,14%
Cc1cc(C)cc(NS(=O)(=O)c2ccc3[nH]cc(C(=O)NCCc4ccccc4)c(=O)c3c2)c1,.,16µM*,.,.,?
